Assay results reported in PubChem BioAssay (NCI).
About 83,000 compounds went through this panel and 20% of them were active in at least one assay; those are over-represented in the sample as a whole.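 96-well plates, one dose, 48 hours. Percent growth reported; active if below 10.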 Unmarked numbers belong to inactive results. Calls of active or inactive are those of the source.

What was measured:
Experiment in all cases: NCI-60 one-dose screen, 48 h (100 = growth as untreated, 0 = no growth, -100 = all killed)
[1] = test system: SR leukemia; details: 10 µM unless noted
[2] = test system: OVCAR-8 ovarian; details: 10 µM unless noted
[3] = test system: OVCAR-5 ovarian; details: 10 µM unless noted
[4] = test system: OVCAR-4 ovarian; details: 10 µM unless noted
[5] = test system: IGROV1 ovarian; details: 10 µM unless noted
[6] = test system: OVCAR-3 ovarian; details: 10 µM unless noted
[7] = test system: HS 578T breast; details: 10 µM unless noted
[8] = test system: NCI/ADR-RES ovarian; details: 10 µM unless noted
[9] = test system: BT-549 breast; details: 10 µM unless noted
[10] = test system: SW-620 colon; details: 10 µM unless noted
[11] = test system: MCF7 breast; details: 10 µM unless noted
[12] = test system: HCT-116 colon; details: 10 µM unless noted
[13] = test system: HCC-2998 colon; details: 10 µM unless noted
[14] = test system: KM12 colon; details: 10 µM unless noted
[15] = test system: MDA-MB-435 melanoma; details: 10 µM unless noted
[16] = test system: SK-OV-3 ovarian; details: 10 µM
[17] = test system: T-47D breast; details: 10 µM
[18] = test system: RPMI-8226 leukemia; details: 10 µM

Compound	growth [1]	growth [2]	growth [3]	growth [4]	growth [5]	growth [6]	growth [7]	growth [8]	growth [9]	growth [10]	growth [11]	growth [12]	growth [13]	growth [14]	growth [15]	growth [16]	growth [17]	growth [18]
Cc1ccccc1-n1nnc(C(=O)Nc2ccc(-c3ccccc3)cn2)c1C	16% [50 µM]	41.2% [50 µM]	87.1% [50 µM]	11.5% [50 µM]	71% [50 µM]	68.8% [50 µM]	90% [50 µM]	33.3% [50 µM]	50.7% [50 µM]	69.3% [50 µM]	24.3% [50 µM]	31.3% [50 µM]	73.9% [50 µM]	53% [50 µM]	–	–	–	–
O=c1[nH]c(=O)n(Cc2ccc(F)cc2)cc1F	93.5% [50 µM]	–	104% [50 µM]	108% [50 µM]	108% [50 µM]	116% [50 µM]	104% [50 µM]	113% [50 µM]	102% [50 µM]	105% [50 µM]	96.3% [50 µM]	112% [50 µM]	112% [50 µM]	106% [50 µM]	104% [50 µM]	–	–	–
O=C(c1cnn2c1NC(c1ccc(F)cc1)C2)N1CCCCC1 (centres undefined)	107%	106%	102%	98.7%	103%	106%	99.8%	109%	110%	102%	93.2%	98.2%	113%	106%	94.8%	–	–	–
COc1cc(-c2nc(SC(C)C)nc(Nc3cccc(C)c3)c2C#N)cc(OC)c1OC	95%	93.5%	107%	107%	103%	115%	104%	–	107%	109%	98.1%	115%	116%	110%	107%	–	–	–
O=C(NCc1ccco1)C1CCN(S(=O)(=O)c2ccc(Cl)cc2)CC1	19.5%	80.4%	103%	–	–	-64.7% (active)	68.9%	66.6%	84.4%	38.5%	64.7%	70.4%	80.3%	37.6%	-9% (active)	94.5%	78%	–
Nc1ccccc1-c1n[nH]c(=O)[nH]c1=O	–	105%	109%	94.3%	108%	118%	92.7%	102%	111%	101%	102%	93.3%	101%	107%	100%	108%	114%	105%
CCN1CCN(c2ccc(Nc3ncc4ccc5ncn(C(C)C)c5c4n3)nc2)CC1	3.9% (active)	13.6%	4.92% (active)	5.12% (active)	-4.82% (active)	-28.2% (active)	-20.8% (active)	2.06% (active)	-24.7% (active)	-7.47% (active)	-1.88% (active)	8.77% (active)	-4.57% (active)	-16.9% (active)	0.992% (active)	–	–	–
O=c1c2c(=NCCN3CCCC3)cc3c(=O)n(CCCN4CCOCC4)c(=O)c4ccc(c(O)n1CCCN1CCOCC1)c2c4-3	13.5%	11.9%	-10.9% (active)	-49.1% (active)	2.41% (active)	-8.68% (active)	-13.9% (active)	-2.98% (active)	-34.9% (active)	-15.5% (active)	-17.7% (active)	0.411% (active)	-45.8% (active)	-20.9% (active)	-87.9% (active)	–	–	–
C=CCCCCCCCCC(=O)[O-].C=CCCCCCCCCC(=O)[O-].[Zn+2]	91.1%	–	–	–	–	–	–	–	–	–	–	–	–	–	–	–	112%	–
CC1CCCCN1S(=O)(=O)c1ccc(CN=C=S)cc1 (centres undefined)	5.92% (active)	78.7%	93%	100%	60.9%	-55.6% (active)	59.4%	102%	76%	-15.4% (active)	10.2%	9.92% (active)	103%	22.2%	–	–	–	–
COc1cc2cc(Oc3ccc(NC(=O)Nc4ccc(Cl)c(C(F)(F)F)c4)cc3)c(C)nc2cc1OCCN1CCCCC1	-15.9% (active)	-34.4% (active)	67.1%	-4.36% (active)	-47.2% (active)	-82.8% (active)	-44.5% (active)	–	71.7%	-89.4% (active)	-85.9% (active)	-46.3% (active)	-38.6% (active)	-79.6% (active)	-95.9% (active)	–	–	–
